Compound activity deposited in PubChem by National Center for Advancing Translational Sciences (NCATS).
HCMV inh: inhibitors of human cytomegalovirus. HFF cells, HCMV-luciferase reporter, 72 h; active compounds read low. 410,000 tested, 4.5% active. AID 1259415. activity change, negative = inhibition, % at 57.5 µM; in the data active = activity change below about -60%; inconclusive = no clear call, values can overlap the other calls; inactive = above about -39%
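Inhibition of viral replication was scored as loss of reporter luminescence in HFFs infected with HCMV-luciferase (MOI 1 PFU/cell) for 72 h; compounds tested at 2 doses, normalized to buffer and Salinomycin controls.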
Marburg entry inh: Marburg virus entry inhibition | Marburg virus pseudotyped entry inhibition, cell reporter | Potency, µM (doses to about 37.8 µM), actives largely listed as inhibitors | 300,000 tested, 1.8% active | AID 540276; calls by dose curve; tested in HEK293 cells
HCV inh: inhibitors of hepatitis C virus infection; AID 651820; 340,000 tested, 3.4% active; Huh7.5.1 HCVcc-Cre infection, luciferase reporter, 44 h; Potency, µM (series often up to 41.8 µM), most hits filed as inhibitors; active = well fitted inhibition curve with a large enough effect; inconclusive = small, poorly fitted or top-dose-only effect, or another doubt; inactive = no such curve, though single readings can be large or run the other way
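Antiviral activity was scored by luciferase reporter output from cells infected with HCVcc-Cre (~0.5 moi) in presence of compound, 44 h infection period, cells seeded 1,000/well 4 h prior.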
VACV mCherry inh: inhibitors of vaccinia virus infection (mCherry reporter signal); Vaccinia virus mCherry reporter infection, fluorescence; Potency, µM (doses to about 36.5 µM), actives largely listed as inhibitors; 310,000 tested, 0.63% active; AID 720579; calls by dose curve; tested in A549 cells; also: nearly all actives have a fitted effect of over 35% in size
VACV Venus inh: inhibitors of vaccinia virus (Venus reporter). Vaccinia virus Venus reporter expression, fluorescence. Potency, µM (doses to about 36.5 µM), usual class: inhibitors. 330,000 tested, 0.46% active; calls by dose curve; tested in A549 cells; also: nearly all actives have a fitted effect of over 30% in size
Lassa entry inh: blocks Lassa virus binding to or entry into cells. Lassa virus pseudotype entry inhibition, cell reporter. Potency, µM (highest dose often 37.9 µM), hits mostly inhibitors. 300,000 tested, 1.2% active. AID 540256; calls by dose curve; tested in HEK293 cells; also: nearly all actives have a fitted effect of over 50% in size
A number is an active result; 0 = inactive; ? = inconclusive; - = not tested or not shown; + = active, no number; ! = a repeat was not active. Hits are enriched below; roughly 7.8% of the tested compounds scored in any of these assays.

SMILES	HCMV inh	Marburg entry inh	HCV inh	VACV mCherry inh	VACV Venus inh	Lassa entry inh
Cc1ccc(C(=O)NCCN2CCN(C(=O)c3ccc(C)c(C)c3)CC2)cc1C	0	0	0	0	0	0
COc1ccc(/C=C/C(=O)c2ccc([N+](=O)[O-])o2)cc1	0	-	0	?	?	-
O=C(COc1ccccc1F)N1CCCc2ccccc21	0	0	0	0	0	0
CCOc1ccc(-n2nc3ccc(NC(=O)c4ccc5c(c4)OCCO5)cc3n2)cc1	-70.6	?	6.31µM	0	0	?
O=C(Nc1ccc(Cl)cc1)C1Cc2c(-c3ccccc3Oc3ccccc3)ccnc2O1 (stereo not given)	0	-	-	0	0	-
COCC1CCN(C(=O)c2cc(COc3cccc4cnccc34)on2)CC1	+	0	7.1µM	0	0	0
O=C(NCCc1ccccc1Cl)c1cc(COc2ccc(F)cc2F)on1	-	-	11.2µM	-	-	-
CCOC(=O)c1[nH]c(C)c(C(=O)Nc2ccc3c(c2)OCCO3)c1C	-74	0	?	0	0	0
Cc1cc(C)nc(N/N=C2/CCCC/C2=C\c2ccccc2)n1	-113	?	?	?	0	-
COc1ccc(CN2CC[C@H]3C=CC[C@@H](C(=O)Nc4ccc(Cl)cc4Cl)[C@H]3C2=O)cc1OC	-	-	-	0	?	-
Cc1cc(N2CCC(C(=O)Nc3ccc(Cl)cc3)CC2)n2nc(C)c(-c3ccc(Cl)cc3)c2n1	0	0	-	0	0	0
Cc1ccc(C)c(N2CCN(CCCNC(=O)c3cnn(-c4cccc(Cl)c4)c3C3CCN(C(=O)OC(C)(C)C)CC3)CC2)c1	0	-	-	?	?	12.6µM
COc1ccc(NC(=O)c2cnc(SCC(=O)Nc3nc4ccc(C)cc4s3)n(C)c2=O)cc1	0	-	-	0	0	0
O=C(Cc1ccc(F)cc1)Nc1nccs1	0	-	0	-	-	-
O=C(NCCN1CCOCC1)c1ccc2c(c1)N(Cc1ccccc1)C(=O)c1ccccc1S2	+	-	0	-	-	-
COC(=O)C1=C(C)N=C2SC(C)C(=O)N2C1c1ccc(C(=O)OC)cc1 (stereo not given)	-88	?	0	0	0	0
O=C(Cc1ccccc1)NCC(=O)OCC(=O)c1cccc2ccccc12	-	-	-	0	0	-
O=S(=O)(Nc1nccs1)c1ccc(Br)cc1	0	0	0	0	0	0
Cn1c(SCc2ccc(Cl)cc2)nnc1-c1ccc(NC(=O)CCc2ccccc2)cc1	-	-	-	0	0	-
O=C(Nc1ccc2c(c1)OCO2)c1ccc2c(c1)OCO2	0	?	0	0	0	?
O=C(Cc1n[nH]c(=O)c2ccccc12)OCC(=O)c1ccc2c(c1)OCCO2	-86.8	?	0	-	-	?
CC1c2ccccc2SC(CCCN(C)C)c2ccccc21 (stereo not given)	-60.5	5.17µM	?	0	0	?
CCOc1ccccc1NC(=O)c1cnc2n(c1=O)CCS2	0	0	0	0	0	0
COc1ccc(C2C=C(c3ccc(Cl)cc3)Nc3nc(-c4ccc(Cl)cc4)nn32)cc1 (stereo not given)	-101	?	-	?	?	?
CC1CCN(CCCCOc2cccc(Br)c2)CC1	0	?	?	0	0	?
SMILES	HCMV inh	Marburg entry inh	HCV inh	VACV mCherry inh	VACV Venus inh	Lassa entry inh
Cc1ccc(C23OCCN2CCn2nc4ccccc4c23)cc1 (stereo not given)	0	-	0	0	0	-
CCS(=O)(=O)n1nc(-c2ccco2)nc1NCc1ccc(C(C)C)cc1	0	0	-	0	0	0
CC(=O)c1cccc(Nc2nn(-c3ccc(OC(F)(F)F)cc3)nc2C(C)=O)c1	0	?	-	0	0	0
COc1ccccc1NC(=O)C1=C(C)Nc2ncnn2C1c1ccc[nH]1 (stereo not given)	0	-	-	0	0	0
CCOc1ccc(S(=O)(=O)N(CC(=O)Nc2ccc(OC)c(Cl)c2)c2ccccc2)cc1	-60.2	0	-	0	0	0
Cc1ccc(C)c(CN2C(=O)c3ccccc3Sc3ccc(C(=O)N4CCC5(CC4)OCCO5)cc32)c1	-72	-	-	0	0	?
CC1(C)C[C@@H](O)[C@]2(C)CC[C@]3(C)C(=CCC4[C@@]5(C)CC[C@H](O)[C@](C)(CO)C5CC[C@]43C)[C@@H]2C1 (stereo not given in full)	0	-	0	0	0	-
COc1cc(NC(=O)CSc2nc3nc(C)c(Cc4ccccc4)c(C)n3n2)cc(OC)c1	0	-	-	0	0	0
COCCCN1C(=O)C(O)=C(C(=O)c2ccco2)[C@H]1c1ccc(Br)cc1	-	0	-	-	-	-
COc1cc(/C=N/O)c(Br)cc1OCC(=O)Nc1ccccc1C	0	?	0	0	0	0
CCOC(=O)Cn1c(=O)oc2cc(S(=O)(=O)N3CCN(c4cccc(C)c4)C(C)C3)ccc21 (stereo not given)	0	0	-	0	0	0
COc1ccc(CNC(=O)c2cccc(S(=O)(=O)N3CCCCC3)c2)cc1OC	-87	-	6.3µM	-	-	-
C[C@@H]1CN([C@@H](C)CO)C(=O)CCCn2cc(nn2)CO[C@H]1CN(C)C(=O)C1CCCCC1	0	-	-	-	-	-
COc1ccccc1/C=C/CN1CCCC(CCC(=O)NCc2ccc(F)c(F)c2)C1 (stereo not given)	?	?	?	0	0	0
CCOC(=O)C1CCCN(S(=O)(=O)c2ccc(C)cc2)C1 (stereo not given)	0	?	0	0	0	0
Cc1ccc(NC(=O)Cn2c(=O)n(CCCCCC(=O)NCc3ccc(F)cc3)c(=O)c3sccc32)cc1C	0	0	-	0	0	0
CNC(=S)Nc1ccc(C23CC4CC(CC(C4)C2)C3)cc1	-98	?	?	0	0	?
N#Cc1c(NC(=O)CCN2C(=O)c3ccccc3C2=O)oc(-c2ccccc2)c1-c1ccccc1	0	0	0	0	0	0
COc1ccc(N(CC(=O)NCc2ccc(C)cc2)S(=O)(=O)c2c(C)[nH]c(=O)[nH]c2=O)cc1	+!	0	0	0	0	0
COc1cc(CN(C)CC2CCCN(CCc3cccc(C(F)(F)F)c3)C2)ccc1O (stereo not given)	0	?	13µM	0	0	?
COc1cc2[nH]c(=O)n(CCCCCC(=O)N3CC=C(c4ccccc4)CC3)c(=O)c2cc1OC	0	8.9µM	?	0	?	?
COc1cccc(C(=O)NC2=NC(c3ccccc3F)CC(=O)N2)c1 (stereo not given)	0	0	-	0	0	0
CN(c1ccccc1)S(=O)(=O)c1ccc(Cl)c(C(=O)Nc2ccccc2N2CCOCC2)c1	0	?	11µM	0	0	?
COc1cc(-c2noc(C3CC(=O)N(c4cc(C)ccc4C)C3)n2)cc(OC)c1OC (stereo not given)	0	-	-	0	0	0
COc1ccc(Br)cc1/C=N/NC(=O)c1ccc(COc2ccc3c(c2)CCC3)o1	0	?	?	0	0	0
SMILES	HCMV inh	Marburg entry inh	HCV inh	VACV mCherry inh	VACV Venus inh	Lassa entry inh
CC(NC1CCN(Cc2ccccc2)CC1)c1ccc(F)cc1 (stereo not given)	0	?	?	0	0	?
O=C(O)C1(Nc2ccccc2Cl)CCCC1	0	0	0	0	0	0
CC(NCc1ccc(-c2ccccc2)cc1)C(O)c1ccccc1 (stereo not given)	-101	?	?	0	?	4.6µM
COc1cccc(NC(=O)C2CCC(CNS(=O)(=O)c3csc(C(N)=O)c3)CC2)c1 (stereo not given)	0	-	-	0	0	0
CCc1c(C)[nH]c2ccc(OC)cc2c1=S	-71	0	0	0	0	0
CC(C(=O)Nc1cc(C(F)(F)F)ccc1Cl)n1nnc2sc3c(c2c1=O)CCCC3 (stereo not given)	0	0	-	0	0	0
COc1cc2nc(NC3CCN(C)CC3)nc(N3CCCN(C)CC3)c2cc1OC	-	-	-	0	0	-
C=CCNc1nc(-c2cc3ccccc3o2)cs1	0	?	?	0	0	7.9µM
COc1ccc(C2CC(c3ccccc3)=NN2S(=O)(=O)c2ccc(C)cc2)c(OC)c1 (stereo not given)	-63	?	?	0	0	?
CCN(CC)CCCNC(=O)c1ccc2c(Cl)c3c(nc2c1)CCCC3	-88	?	?	0	0	?
Cn1c(-n2cccc2)c(-c2c(-c3ccc(F)cc3)[nH]c3c2c(=O)[nH]c(=O)n3C)c(=O)[nH]c1=O	0	0	-	0	0	0
Cc1cccc(C(C)C)c1NC(=O)COC(=O)c1cccc(S(=O)(=O)N2CCc3ccccc3C2)c1	-79	0	0	0	0	?
